A selection: hits, their analogues and other compounds. The true share with any hit is near 1.1%.
bovine MsrA act – bovine MsrA enzyme activators, primary screen, biochemical, absorbance, HTS. Methionine sulfoxide reductase A (Bos taurus). purified bovine MsrA, absorbance read-out. activation, % at 10.6 µM. hit rate 0.3% among 360,000. AID 602163, 2012; in the data active = activation above about 7.5%;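 note: 0% = vehicle and 100% = reference activator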
PKA-R2B activ – activators of PKA-R2B holoenzyme, primary screen, biochemical, fluorescence polarization, Cy5-IP20, human; activation, % at 11.4 µM; PKA-R2B holoenzyme dissociation; R2B truncated from residue 108, S112A mutant; 0% DMSO only, 100% 113 µM cGMP; cAMP-dependent protein kinase catalytic subunit beta (Homo sapiens) + cAMP-dependent …; hit rate 0.079% among 340,000;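 active = activation above a cutoff set at the mean over all compounds plus 3 SD, cut at about 18% in these data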;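 note: higher means more holoenzyme dissociation and a rise in polarization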
Target sequence (P31323 whole entry, looked up, other chains not shown, the tested form may be a part): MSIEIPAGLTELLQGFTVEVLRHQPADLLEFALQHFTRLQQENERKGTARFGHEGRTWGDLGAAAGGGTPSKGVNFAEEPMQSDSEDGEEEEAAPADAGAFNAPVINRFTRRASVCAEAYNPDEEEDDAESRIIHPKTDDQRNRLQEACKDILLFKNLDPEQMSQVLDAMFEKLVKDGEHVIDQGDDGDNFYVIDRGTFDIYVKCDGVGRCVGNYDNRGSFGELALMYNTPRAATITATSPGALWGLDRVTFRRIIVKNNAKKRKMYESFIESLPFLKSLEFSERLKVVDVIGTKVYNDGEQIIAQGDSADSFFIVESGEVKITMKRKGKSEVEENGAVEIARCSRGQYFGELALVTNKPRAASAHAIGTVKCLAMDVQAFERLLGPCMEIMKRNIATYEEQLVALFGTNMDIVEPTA
PKA-R1A act – activators of PKA-R1A holoenzyme, primary screen, biochemical, fluorescence polarization, Cy5-IP20, bovine R1A, mouse PKAc; hit rate 0.083% among 340,000; AID 504707, 2011; cAMP-dependent protein kinase type I-alpha regulatory subunit (Bos taurus) + …; activation, % at 11.4 µM; PKA-R1A dissociation; scaled: DMSO 0%, 113 µM cGMP 100%;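 active = percent activation above the mean of all tested compounds plus 3 SD, cut at about 19% in these data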;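 note: higher means more PKAc released from R1A so a rise in polarization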
MsrA inh – bovine MsrA enzyme inhibitors, primary screen, biochemical, absorbance, HTS. Methionine sulfoxide reductase A (Bos taurus). purified bovine MsrA, absorbance read-out. inhibition, % at 15.5 µM. hit rate 0.75% among 360,000; in the data active = inhibition above about 4.5%;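 note: 0% = vehicle wells with enzyme and 100% = reference inhibitor wells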
R2B FP artifact – fluorescence polarization artefacts, biochemical, artefact control for PKA-R2B activator project; shares compounds with PKA-R2B activ; FP artifact counterscreen; activation, % at 11.4 µM; hit rate 6% among 270; AID 504796, 2011; in the data active = activation above about 20%;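 note: Cy5 labelled IP20 peptide probe with compound but no PKA protein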
PKA-R2B act conf – activators of PKA-R2B holoenzyme, confirmation, biochemical, fluorescence polarization, human; AID 504797, 2011; shares compounds with PKA-R2B activ; activation, % at 11.4 µM; hit rate 9% among 270; PKA-R2B complex, activation; in the data active = activation above about 19%
Target sequence (P31323 whole entry, looked up): as the sequence (P31323 whole entry, looked up, other chains not shown, the tested form may be a part) above
Starred values were filed as active, the others as inactive; nt = no result shown; ! = a repeat was not active.

SMILES	bovine MsrA act	PKA-R2B activ	PKA-R1A act	MsrA inh	R2B FP artifact	PKA-R2B act conf
CN(CCOc1ccccc1)CC(=O)Nc1ccc(Cl)cc1[N+](=O)[O-]	1	21*	-2	1	-2	-3
CN(C(=O)[C@H]1O[C@@H](n2cnc3c(=O)[nH]c(N)nc32)[C@H](O)[C@@H]1O)C1CCCCC1	nt	nt	nt	0	nt	nt
Cc1ccc2nc(SCC(=O)Nc3cccc(Cl)c3)nc(=O)n2c1	-3	-10	-3	1	nt	nt
COC(=O)C1=C(C)N(Cc2cccc(C(F)(F)F)c2)C(=NCc2ccc3c(c2)OCO3)NC1c1cccc(Cl)c1 (stereo unspecified)	nt	nt	nt	0	nt	nt
Cc1ccccc1-c1ccc2c(c1)[C@@H]1C[C@H]3[C@@H](CN1CC2)[C@H](C)ON3C	nt	nt	nt	3	nt	nt
C#CCN1C[C@@]2(O)CC[C@@H](O)[C@@H](OC)[C@@H]2[C@@]1(C)[C@H](O)CC=C(C)C	nt	nt	nt	0	nt	nt
O=C1CC2(CCCC2)CC(=O)N1CCCCN1CCN(c2ncccn2)CC1	-13	23*	12	1	2	0
Cc1nc2scc(C)n2c(=O)c1S(=O)(=O)Nc1ccc(F)cc1	-5	22*	12	2	4	2
COc1cccc(NC(=O)C(=O)NCCCN2CCCC2=O)c1	-4	20*	9	0	2	2
Nc1nc2c(ncn2[C@@H]2O[C@H](C(=O)N[C@H](Cc3ccccc3)C(=O)NCc3ccccc3)[C@@H](O)[C@H]2O)c(=O)[nH]1	nt	nt	nt	2	nt	nt
CC(C)CN=CC1=C(O)c2ccccc2C1=O	-5	-6	-5	4	nt	nt
COCCNC(=S)N(C)[C@H]1C[C@H]2c3[nH]c4c(-c5ccc6c(c5)OCO6)cccc4c3CCN2C(=O)[C@H]1[C@H](C)O	nt	nt	nt	-2	nt	nt
C/C(CC(=O)Nc1ccc2ccccc2c1)=N\NC(=O)c1cnccn1	-2	3	-1	0	nt	nt
O=S1(=O)N[C@@H](Cc2ccccc2)COc2cc(N3CCOCC3)ccc21	nt	nt	nt	0	nt	nt
CCCc1cc(NC(=O)CCl)n(-c2ccccc2)n1	-4	20*	0	0	0	-3
NC(=O)Nc1ccc(Cl)cc1	-3	23*	2	-1	-2	1
CCn1c(SCc2nc3scc(-c4ccccc4)c3c(=O)[nH]2)nnc1-c1ccc(Cl)cc1	-15	20*	-2	-1	-2	-3
C=CC(=O)N1C/C(=C/c2ccc(F)cc2)C(=O)/C(=C\c2ccc(F)cc2)C1	-6	-10	4	5.1*	nt	nt
CN1C(=O)[C@@]2(C3=C(CCCC3=O)OC3=C2C(=O)OC2(CCCCC2)C3)c2ccccc21	nt	nt	nt	-1	nt	nt
O=C(N/N=C/c1cc(O)ccc1[N+](=O)[O-])c1ccc2c(c1)OCCO2	-6	19*	-1	-1	5	0
CCC(=O)Nc1sc2c(c1C(N)=O)CCC2	-1	22*	4	1	1	0
CC(=O)CSc1ccc(-c2nc3cc(C)c(C)cc3[nH]2)cn1	-3	-1	-6	4.7*	nt	nt
Cc1ccccc1-c1nnc(SCC(=O)NC2CCS(=O)(=O)C2)n1C (stereo unspecified)	-5	19*	9	0	6	2
COc1cc(-c2nnc(-c3cccs3)o2)cc(OC)c1OC	-1	3	-6	1	nt	nt
CCCc1cc2c(OC)ccc(O)c2c(=O)n1C	nt	nt	nt	0	nt	nt
SMILES	bovine MsrA act	PKA-R2B activ	PKA-R1A act	MsrA inh	R2B FP artifact	PKA-R2B act conf
Cc1ccc(C(=O)NCC(=O)N2CCN(c3ccccc3)CC2)cc1	-3	21*	16	1	-3	-3
COC(=O)c1cc2c(c3c4ccccc4n(S(=O)(=O)c4cccc(C)c4)c13)C(=O)N(Cc1ccc(N(C)C)cc1)C2	nt	nt	nt	1	nt	nt
COc1ccc(/C=N/NC2=NS(=O)(=O)c3ccccc32)cc1	-5	23*	4	4	2	3
COC(=O)c1cc2c(c3c4cc(OC)ccc4n(S(=O)(=O)c4cccc(C)c4)c13)C(=O)N(Cc1ccccc1OC)C2	nt	nt	nt	1	nt	nt
CC(=O)N1CCN(c2ccc(N3CCN(C(C)=O)[C@@H](C)C3)c(C)c2)[C@H](C)C1	nt	nt	nt	-1	nt	nt
NC(=O)CC(NC(=O)c1ccc(Br)cc1)c1ccc(N2CCC(Cc3ccccc3)CC2)c([N+](=O)[O-])c1 (stereo unspecified)	-12	19*	-1	1	10	11
O=C(CSC1=NCCS1)N1CCCC1	2	22*	-1	-1	2	-2
COc1ccc(C)cc1N(C(=O)c1ccccc1)c1nc2ccccc2s1	1	3	-3	-1	nt	nt
COC(=O)c1ccc(N2CCN(S(=O)(=O)c3c(C)cc(C)cc3C)CC2)c([N+](=O)[O-])c1	-1	18*	-14	1	-5	-5
CC(C)(C)C(=O)NCCCc1nc2ccccc2n1CCCOc1ccc(Cl)cc1	10*	-3	-12	0	nt	nt
CC(C(=O)O)c1ccc(-c2ccccc2)c(F)c1 (stereo unspecified)	-8	21*!	-8	-1	0	5
COc1ccc(CN2C(=O)CSCC2(C)C(=O)NCc2ccccc2)cc1 (stereo unspecified)	nt	nt	nt	0	nt	nt
COC(=O)c1cc2c(c3c4cc(F)ccc4n(S(=O)(=O)c4ccccc4)c13)C(=O)N(Cc1ccc(C(F)(F)F)cc1)C2	nt	nt	nt	1	nt	nt
CN(CC(=O)Nc1c(Cl)cccc1Cl)C(=O)c1ccccc1SCC(=O)N1CCCC1	-1	-2	0	-1	nt	nt
NC(=O)CSc1nnc(COc2ccccc2)n1CCc1ccccc1	-6	22*	-5	2	2	2
COc1ccc(OC)c(-c2cc(-c3cccnc3)nc(N)c2C#N)c1	-2	19*	0	1	0	1
Cc1ccc(C(=O)c2ccc(CC(=O)O)n2C)cc1	-5	-3	2	4	nt	nt
CCCCCCCCCCCCCCCC[N+](C)(C)CCN(Cc1ccc(OC)cc1)c1ncccn1	1	30*	-4	nt	-1	36*
CCCN(C)C[C@@H]1Oc2ncc(Br)cc2C(=O)N([C@@H](C)CO)C[C@H]1C	-6	20*	3	0	5	3
CCN(CC(=O)Nc1cc(Cl)ccc1C)C(=O)CSCc1c(C)noc1C	-13	4	3	0	nt	nt
CCCCS(=O)(=O)N1CCCc2nc(CC)c(CC)cc21	nt	nt	nt	0	nt	nt
Cc1c(N2C(=O)/C(=C/c3ccccc3)SC2=S)c(=O)n(-c2ccccc2)n1C	-11	2	2	4.5*	nt	nt
CC[C@@]1(C(=O)OC)N[C@H](CN(C)S(=O)(=O)c2ccc(OC)cc2)[C@@H]2C(=O)N(C)C(=O)[C@@H]21	1	2	0	1	nt	nt
Cc1[nH]nc(SCC(=O)Nc2cccc(O)c2)c1[N+](=O)[O-]	-2	19*	-9	1	2	5
C[C@H](CO)N1C[C@H](C)[C@@H](CN(C)C(=O)c2ccc(N3CCN(C)CC3)cc2)OCc2cn(nn2)CCCC1=O	nt	nt	nt	2	nt	nt
